The values that follow come from PubChem BioAssay (NCATS).

For assay [1], the target named is Glucagon-like peptide 1 receptor (Homo sapiens) (UniProt P43220). Nature of the assay: qHTS of GLP-1 Receptor Agonists: LOPAC Validation (AID 624148).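 Further: 0% is about no effect; higher luminescence signal means agonism.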 The procedure, abridged:
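HEK293 cells stably co-expressing GLP-1R and a cAMP-responsive luciferase reporter, plated 12 hours before compound, then incubated 4-6 hr at 37 deg C. Luminescence read 12 min after detection reagent.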

Assay [2] in a line: qHTS of Nrf2 Activators: LOPAC Validation (AID 624149). Further: 0% is about no effect. The method in brief: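 AREc32_Fluc cells, 1000/well in OPTI-MEM with 5% FBS, grown overnight, then exposed to compounds for 24 hr at 37 deg C, 5% CO2. ARE-driven firefly luciferase read by Steady-Glo luminescence after 30 min at RT.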
Assay [3] can be described thus: HTS Assay for Allosteric Antagonists of the Human D2 Dopamine Receptor: Hit Validation in HTRF (AID 624455). Further: potency means the concentration at half of the fitted maximal effect.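 Further: stable D1 dopamine receptor cell line scored for blocking the D1 response.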 The procedure, abridged: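 Hit validation in cells stably expressing the D1 dopamine receptor, run in HTRF format. Compounds were tested for their ability to inhibit the D1-mediated response.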
(TR-FRET usually uses a lanthanide donor and a delayed reading to cut background.)

Assay [4] in a line: qHTS assay for small molecule agonists of the antioxidant response element (ARE) signaling pathway (AID 651741; active means well fitted activation curve with a large enough effect in the signal ratio; the % refers to the signal ratio; further: potency means the concentration at half of the fitted maximal effect; on activation: % of control where 0% means no effect). The procedure, abridged: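 CellSensor ARE-bla HepG2 cells (2,000/well) carrying ARE-driven beta-lactamase, exposed 16 h at 37 C. LiveBLAzer B/G FRET substrate added for 2 h at room temperature; fluorescence intensity read.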
A general note: Quantitative high-throughput screening tests each substance at several concentrations.

The nature of assay [5]: qHTS assay for small molecule activators of the p53 signaling pathway (AID 651743; active means well fitted activation curve with a large enough effect in the signal ratio, not every such curve was filed as active; the % refers to the signal ratio; further: % of control where 0% means no effect). Particulars: HCT-116 p53RE-bla, beta-lactamase FRET ratio, 16 h; activation: stronger effect = higher value. The procedure, abridged:
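p53RE-bla HCT-116 cells carrying a beta-lactamase reporter under p53 response elements were exposed to compounds for 16 hours at 37 C. Reporter activity read as fluorescence after 2 hours at room temperature with LiveBLAzer B/G FRET substrate.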

Assay [6] is described as follows: qHTS assay for small molecule activators of the nuclear factor-kappa B (NF-kB) signaling pathway (AID 651749; active means well fitted activation curve with a large enough effect in the signal ratio; the % refers to the signal ratio; further: % of control where 0% means no effect). The following applies: NF-kB-bla ME-180 cells, beta-lactamase FRET ratio, 16 h; stronger effect = higher value. The procedure, abridged: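 NF-kB-bla ME-180 cells carrying a beta-lactamase reporter under an NF-kB response element, 2,000 cells/well, exposed to compound for 16 hr at 37C; FRET-based beta-lactamase fluorescence read-out of pathway activation.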

The nature of assay [7]: qHTS assay to identify small molecules that stimulate interleukin-8 (IL-8) secretion (AID 651758; active means well fitted activation curve with a large enough effect in the signal ratio; the % refers to the signal ratio; further: 0% is about no effect). The method in brief: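 THP-1 cells (2000/well) exposed to compound 16 h at 37 C; secreted IL-8 then detected by HTRF with cryptate- and XL665-labelled anti-IL-8 antibody pair after 1-3 h at room temperature.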
The nature of assay [8]: qHTS assay for environmental chemicals that activate the Aryl hydrocarbon Receptor (AhR) signaling pathway (AID 651777). Further: % of control where 0% means no effect; nearly all actives have a fitted effect of over 15% in size. The following applies: 1A2-DRE human hepatoma cells, luciferase, 24 h; activation: stronger effect = higher value. The procedure, abridged:
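Quantitative HTS in stably transfected human liver-derived cells whose luciferase gene sits downstream of the CYP1A2 promoter and dioxin response element. After 24 hr exposure at 37 C, One-Glo luminescence was measured.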

The target of assay [9] is Peroxisome proliferator-activated receptor alpha (Homo sapiens) (UniProt Q07869). Nature of the assay: qHTS assay for small molecule agonists of the peroxisome proliferator-activated receptor alpha (PPARalpha) signaling pathway (AID 651778). Further: % of control where 0% means no effect. Particulars: PathHunter PPARalpha complementation, chemiluminescence, 6 h; max response: stronger effect = higher value. The method in brief:
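Enzyme-fragment complementation assay in which ligand-bound PPARalpha translocates and forms an active enzyme that generates chemiluminescence. Cells were plated overnight, exposed to compound for 6 hr at 37 C, and then given detection reagent for 60 min at room temperature.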

Assay [10] can be described thus: Cytotoxicity counterscreen for NFkB agonists and antagonists (AID 624476). Further: potency means the concentration at half of the fitted maximal effect. In general terms: The purpose of a counterscreen is to sort out artefacts and off-target activity.
Assay [11] can be described thus: qHTS Assay for Identification of Small Molecule Agonists for NFkB Signaling Pathway. (AID 624478). Further: 0% is about no effect. The procedure, abridged: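 NFkB-bla ME-180 cells carry a beta-lactamase reporter. They received compound plus TNF alpha at 10 pM final (its EC50) for 5 h at 37 C. Reporter activity was read as 460/530 nm emission ratio after 2 h LiveBLAzer substrate loading.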
The nature of assay [12]: Cell Proliferation Assay against the TMD8 Cell Line (AID 651645).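 Further: cells exposed to compound for 48 h before reading.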 The following applies: TMD8 DLBCL cell line proliferation/viability; at 46.1 µM (top of the series) unless noted. The procedure, abridged:
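Cell viability of the ABC DLBCL line TMD8 is measured by CellTiter-Glo luminescence following a 48-hour incubation with compound. Percent activity uses DMSO as 100% and 9.2 uM bortezomib (final) as 0%.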

Assay [13] can be described thus: Cell Proliferation Assay against the HBL1 Cell Line (AID 651646).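 Further: cells exposed to compound for 48 h before reading.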 The following applies: HBL1 DLBCL cells; at 46.1 µM (top of the series) unless noted. The procedure, abridged:
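HBL1 ABC DLBCL cells, 500/well in RPMI with 5% FBS, treated for 48 h at 37C. Viability read by CellTiter-Glo luminescence, normalized to DMSO as 100% and 9.2 uM bortezomib as 0%.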

For assay [14], the target named is Tumor necrosis factor (Homo sapiens) (UniProt P01375). Nature of the assay: qHTS assay to identify small molecules that stimulate Tumor Necrosis Factor-alpha (TNF-alpha) secretion (AID 651757; active means well fitted curve in the direction sought with a large enough effect in the signal ratio; the % refers to the signal ratio; further: 0% is about no effect). The procedure, abridged:
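THP-1 cells (3000/well) exposed to compounds 17 hrs at 37 C. Secreted TNF-alpha detected by HTRF with cryptate- and XL665-labeled anti-TNF-alpha antibodies after 3 hr at room temperature.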

Values joined by “and” are separate entries in the source; they are usually repeats but may differ in a detail not shown here. Equal entries are not always repeated. Results filed as inconclusive are left out. Active and inactive are the calls of the source. Unless noted, the call rests on the fitted dose curve; in most records, active means well fitted curve in the direction sought with a large enough effect; inconclusive means small, poorly fitted or top-dose-only effect, or another doubt; inactive means no such curve, though single readings can be large; an effect the other way counts as inactive or inconclusive.

Chain of Peroxisome proliferator-activated receptor alpha (Homo sapiens) (Q07869 whole entry, looked up, the tested form may be a part): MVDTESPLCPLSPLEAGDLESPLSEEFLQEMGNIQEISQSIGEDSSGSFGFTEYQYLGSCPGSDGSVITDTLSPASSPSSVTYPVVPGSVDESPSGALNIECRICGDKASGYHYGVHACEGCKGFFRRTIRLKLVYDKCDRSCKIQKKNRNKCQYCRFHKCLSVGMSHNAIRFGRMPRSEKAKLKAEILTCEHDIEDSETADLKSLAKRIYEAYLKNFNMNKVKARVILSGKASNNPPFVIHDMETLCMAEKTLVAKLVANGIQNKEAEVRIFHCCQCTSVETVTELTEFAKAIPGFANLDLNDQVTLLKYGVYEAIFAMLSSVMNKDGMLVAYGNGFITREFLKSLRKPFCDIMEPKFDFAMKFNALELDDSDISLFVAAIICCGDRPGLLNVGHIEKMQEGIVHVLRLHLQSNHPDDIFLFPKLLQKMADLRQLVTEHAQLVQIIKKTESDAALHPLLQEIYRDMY
Chain of Glucagon-like peptide 1 receptor (Homo sapiens) (P43220 whole entry, looked up): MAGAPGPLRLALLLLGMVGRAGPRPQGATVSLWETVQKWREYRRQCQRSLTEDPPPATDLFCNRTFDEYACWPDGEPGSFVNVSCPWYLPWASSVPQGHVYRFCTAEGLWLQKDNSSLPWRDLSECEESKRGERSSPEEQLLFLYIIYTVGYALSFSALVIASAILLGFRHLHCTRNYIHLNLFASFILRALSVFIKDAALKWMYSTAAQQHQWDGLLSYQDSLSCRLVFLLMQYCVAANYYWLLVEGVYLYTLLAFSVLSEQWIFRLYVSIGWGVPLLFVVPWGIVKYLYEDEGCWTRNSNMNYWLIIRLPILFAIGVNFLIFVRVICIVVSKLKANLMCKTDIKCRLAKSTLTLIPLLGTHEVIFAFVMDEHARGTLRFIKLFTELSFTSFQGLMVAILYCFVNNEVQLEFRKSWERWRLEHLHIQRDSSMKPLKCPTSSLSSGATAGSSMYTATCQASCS
Chain of Tumor necrosis factor (Homo sapiens) (P01375 whole entry, looked up): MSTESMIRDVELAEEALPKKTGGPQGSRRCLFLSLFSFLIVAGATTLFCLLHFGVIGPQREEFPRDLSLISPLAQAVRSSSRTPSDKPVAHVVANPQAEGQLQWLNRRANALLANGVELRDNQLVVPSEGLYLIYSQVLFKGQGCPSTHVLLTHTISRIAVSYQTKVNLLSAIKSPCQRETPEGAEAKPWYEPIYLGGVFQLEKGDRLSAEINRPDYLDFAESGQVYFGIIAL

Regarding `CN1CCC(=C2c3ccccc3CC(=O)c3sccc32)CC1`, the Potency result in assay [1] and in assay [3] was “inactive” each time. Also, the call in assay [2] was inactive.
`CN(C)CCC=C1c2ccccc2C=Cc2ccccc21`: the Potency entry in assay [1] and in assay [3] was “inactive” throughout. For the same molecule, in assay [2], the call was inactive.
On to `COc1ccc2[nH]cc(CCNC(C)=O)c2c1`, for which the Potency result in assay [1], in [3] and in assay [4] was “inactive” throughout. Further, the call in [2] and in assay [7] was inactive. The activation is -4% (inactive) and -3.68% (inactive) and -2.3% (inactive) in assay [5]; -0.27% (inactive) and 0.655% (inactive) and 0.179% (inactive) in [6]; 0.634% (inactive) and 1.82% (inactive) and 3.42% (inactive) in [8]. In [9], the max response is -3.03% (inactive) and -8.27% (inactive) and 0.529% (inactive).
`COC(=O)Nc1nc2ccc(C(=O)c3cccs3)cc2[nH]1`: the Potency entry in [1] and in assay [3] was “inactive” each time. Further, the result in assay [2] was inactive.
Take `CN1C(C(=O)Nc2ccccn2)=C(O)c2ccccc2S1(=O)=O`: the Potency result in assay [1] and in assay [3] was “inactive” throughout. Moreover, in [2], the call was inactive.
For the molecule `Clc1ccc2c(c1)C(N1CCNCC1)=Nc1ccccc1O2`, the Potency entry in assay [1] and in assay [3] was “inactive” in each case. For the same molecule, in [2], the result was inactive.
`CC#C[C@]1(O)CC[C@H]2[C@@H]3CCC4=CC(=O)CCC4=C3[C@@H](c3ccc(N(C)C)cc3)C[C@@]21C`: the Potency entry in [1] and in assay [3] was “inactive” each time. Besides, the molecule was classed as inactive in assay [2]. Besides, the Potency in assay [4] was 21.7 µM (active). Also, the results for the activation in [6] and in assay [8] were 4.11% (inactive) and 14.1% (inactive), respectively. Also, the max response in [9] was -3.32% (inactive).
Take `Cn1cnc2c1c(=O)[nH]c(=O)n2C`: the Potency entry in assay [1], in assay [3] and in [4] was “inactive” throughout. The call in assay [2] was inactive. Besides, the activation in assay [6] was -2.65% (inactive); in assay [8], 2.86% (inactive). In addition, in [9], the max response is -2.11% (inactive).
For the molecule `CC(CCc1ccc(O)cc1)NCCc1ccc(O)c(O)c1` (stereo not drawn), the result in assay [2] was inactive. Also, the Potency in [3] was 3.26 µM (active).
Take `CS(=O)(=O)CCNCc1ccc(-c2ccc3ncnc(Nc4ccc(OCc5cccc(F)c5)c(Cl)c4)c3c2)o1`: in assay [10], the Potency was 23.5 µM (active). In addition, the result in assay [11] was inactive. Further, the viability (% of control) in [12] was determined as 0.834%. For the same molecule, in assay [13], the viability, percent of control stood at 3.03%.
`CC(C(=O)O)c1cccc(C(=O)c2ccccc2)c1` (stereo not drawn): the Potency entry in assay [1] and in [3] was “inactive” in each case.
As for `CC(COc1ccccc1)N(CCCl)Cc1ccccc1` (stereo not drawn), the Potency result in assay [1] and in [3] was “inactive” throughout. The molecule was called inactive in assay [2] and in assay [14]. Besides, the max response in assay [9] was -4.85% (inactive) and -2.28% (inactive).
For `O=C(c1ccc(OCCN2CCCCC2)cc1)c1c(-c2ccc(O)cc2)sc2cc(O)ccc12`, the Potency entry in assay [1] and in [3] was “inactive” throughout. For the same molecule, the molecule was called inactive in assay [2]. Also, the activation in [8] is -4.31% (inactive). Besides, the max response in assay [9] was -6.34% (inactive).
On to `CN1C2CCC1CC(OC(=O)C(CO)c1ccccc1)C2` (stereo not drawn), for which the result in [2] was inactive. For the same molecule, the Potency result in [3] was “inactive”.
As to `CN(C)CCOC(c1ccccc1)c1ccccc1`, the Potency entry in [1] and in [3] was “inactive” throughout. Moreover, the molecule was called inactive in [2]. In addition, the activation in [8] is 0.827% (inactive). In addition, in [9], the max response was -3.61% (inactive).
